Reference: PubChem BioAssay (NCATS)
Records with an inconclusive call do not appear. Entries that show only a call come without a potency. Active and inactive are the calls of the source. Unless noted, the call rests on the fitted dose curve; in most records, active means well fitted curve in the direction sought with a large enough effect; inconclusive means small, poorly fitted or top-dose-only effect, or another doubt; inactive means no such curve, though single readings can be large; an effect the other way counts as inactive or inconclusive.

Columns and labels:
[1] = biological target: Cytochrome P450 3A4 (Homo sapiens) (UniProt P08684); experiment: qHTS Assay for Activators of Cytochrome P450 3A4 (AID 885); further: nearly all actives have a fitted effect of over 65% in size
Chain of Cytochrome P450 3A4 (Homo sapiens) (P08684 whole entry, looked up): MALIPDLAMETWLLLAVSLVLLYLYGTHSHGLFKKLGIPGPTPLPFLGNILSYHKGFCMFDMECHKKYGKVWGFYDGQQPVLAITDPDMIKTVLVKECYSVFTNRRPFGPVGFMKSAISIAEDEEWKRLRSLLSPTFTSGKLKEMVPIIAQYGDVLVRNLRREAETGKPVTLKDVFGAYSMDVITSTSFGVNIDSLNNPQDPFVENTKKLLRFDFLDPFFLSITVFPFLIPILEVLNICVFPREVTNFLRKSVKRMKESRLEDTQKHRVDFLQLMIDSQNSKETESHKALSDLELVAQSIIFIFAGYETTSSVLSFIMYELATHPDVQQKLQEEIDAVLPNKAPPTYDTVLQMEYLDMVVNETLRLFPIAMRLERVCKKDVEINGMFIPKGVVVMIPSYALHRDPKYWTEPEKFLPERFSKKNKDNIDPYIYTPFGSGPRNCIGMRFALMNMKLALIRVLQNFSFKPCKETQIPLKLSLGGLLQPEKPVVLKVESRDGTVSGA
Outline: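 Human CYP3A4 dealkylates Luciferin-PPXE to luciferin, which luciferase detection converts to light. Substrate was at its KM (25uM), buffer 200mM KPO4, reaction 60 min at RT.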

[2] = qHTS Assay for Lipid Storage Modulators (AID 1519; calls by dose curve); conditions: Drosophila S3 cells, BODIPY lipid droplet/cell ratio, laser cytometry, cells loaded with oleic acid; for activity change, negative = inhibition: at 57.5 µM (top of the series)
Outline: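 Cells seeded at 5,000 per well were treated with compounds over a concentration series and loaded with oleic acid (400 uM, as added). Lipid droplet fluorescence (488 nm excitation, 500-530 nm channel) was read by laser-scanning cytometry and normalized to 20 uM Triacsin C.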

[3] = biological target: DNA dC->dU-editing enzyme APOBEC-3G (Homo sapiens) (UniProt Q9HC16); experiment: qHTS for inhibitors of Vif-A3G interactions: Validation (AID 588379)
Chain of DNA dC->dU-editing enzyme APOBEC-3G (Homo sapiens) (Q9HC16 whole entry, looked up): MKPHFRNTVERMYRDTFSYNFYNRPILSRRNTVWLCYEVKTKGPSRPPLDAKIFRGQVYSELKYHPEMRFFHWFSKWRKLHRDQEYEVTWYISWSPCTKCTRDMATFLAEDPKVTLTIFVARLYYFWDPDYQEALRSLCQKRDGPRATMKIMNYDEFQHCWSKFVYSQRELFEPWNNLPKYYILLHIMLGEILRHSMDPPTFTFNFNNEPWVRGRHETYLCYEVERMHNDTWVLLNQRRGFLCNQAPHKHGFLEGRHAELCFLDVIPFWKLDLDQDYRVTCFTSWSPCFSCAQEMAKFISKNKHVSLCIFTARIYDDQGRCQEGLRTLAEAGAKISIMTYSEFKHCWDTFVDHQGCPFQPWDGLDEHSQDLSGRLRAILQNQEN
Outline: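 Yellow fluorescence (Ex 488, Em 500-530) of Vif-coexpressing HeLa A3G-eYFP cells, scanned by Acumen cytometer, reports blocked A3G degradation. Cells plated at 700/well overnight at 37 deg C before compound addition, then a further overnight compound incubation at 37 deg C.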

[4] = biological target: Rap guanine nucleotide exchange factor 3 (Homo sapiens) (UniProt O95398); experiment: Confirmatory qHTS for agonist of cAMP-regulated guanine nucleotide exchange factor 3 (EPAC1) (AID 1645881);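 further: EPAC1 catalysed release of BODIPY-GDP from Rap1B seen as fluorescence loss; nearly all actives have a fitted effect of over 75% in size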
Chain of Rap guanine nucleotide exchange factor 3 (Homo sapiens) (O95398 whole entry, looked up): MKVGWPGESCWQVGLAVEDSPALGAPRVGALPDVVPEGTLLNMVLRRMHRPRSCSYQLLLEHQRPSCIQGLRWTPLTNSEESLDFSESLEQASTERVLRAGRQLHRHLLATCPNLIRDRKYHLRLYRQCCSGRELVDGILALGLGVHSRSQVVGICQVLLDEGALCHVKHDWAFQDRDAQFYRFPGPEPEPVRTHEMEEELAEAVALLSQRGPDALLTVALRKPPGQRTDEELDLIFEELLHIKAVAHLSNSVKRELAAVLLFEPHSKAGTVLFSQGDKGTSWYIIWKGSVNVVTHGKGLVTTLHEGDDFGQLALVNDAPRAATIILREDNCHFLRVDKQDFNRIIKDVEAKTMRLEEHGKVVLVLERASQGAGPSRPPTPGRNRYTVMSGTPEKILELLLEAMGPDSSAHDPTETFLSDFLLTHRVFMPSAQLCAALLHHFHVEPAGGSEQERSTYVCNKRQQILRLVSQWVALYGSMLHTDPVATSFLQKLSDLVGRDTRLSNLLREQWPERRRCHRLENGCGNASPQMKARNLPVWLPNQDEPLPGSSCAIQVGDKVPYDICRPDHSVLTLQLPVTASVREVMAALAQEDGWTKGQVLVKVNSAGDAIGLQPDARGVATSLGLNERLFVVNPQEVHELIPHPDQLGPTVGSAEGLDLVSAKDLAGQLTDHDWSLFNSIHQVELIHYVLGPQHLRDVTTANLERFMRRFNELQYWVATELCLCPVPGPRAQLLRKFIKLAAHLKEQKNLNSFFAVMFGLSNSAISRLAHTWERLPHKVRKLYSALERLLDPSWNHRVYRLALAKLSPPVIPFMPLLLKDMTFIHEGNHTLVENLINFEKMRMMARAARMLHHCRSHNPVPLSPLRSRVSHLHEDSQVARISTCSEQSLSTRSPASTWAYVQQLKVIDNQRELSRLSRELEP

[5] = biological target: Rap guanine nucleotide exchange factor 4 (Homo sapiens) (UniProt Q8WZA2); experiment: Confirmatory qHTS for agonist of cAMP-regulated guanine nucleotide exchange factor 4 (EPAC2) (AID 1645884);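 further: nucleotide exchange releases bodipy-GDP from Rap1 and this lowers its fluorescence; nearly all actives have a fitted effect of over 65% in size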
Chain of Rap guanine nucleotide exchange factor 4 (Homo sapiens) (Q8WZA2 whole entry, looked up): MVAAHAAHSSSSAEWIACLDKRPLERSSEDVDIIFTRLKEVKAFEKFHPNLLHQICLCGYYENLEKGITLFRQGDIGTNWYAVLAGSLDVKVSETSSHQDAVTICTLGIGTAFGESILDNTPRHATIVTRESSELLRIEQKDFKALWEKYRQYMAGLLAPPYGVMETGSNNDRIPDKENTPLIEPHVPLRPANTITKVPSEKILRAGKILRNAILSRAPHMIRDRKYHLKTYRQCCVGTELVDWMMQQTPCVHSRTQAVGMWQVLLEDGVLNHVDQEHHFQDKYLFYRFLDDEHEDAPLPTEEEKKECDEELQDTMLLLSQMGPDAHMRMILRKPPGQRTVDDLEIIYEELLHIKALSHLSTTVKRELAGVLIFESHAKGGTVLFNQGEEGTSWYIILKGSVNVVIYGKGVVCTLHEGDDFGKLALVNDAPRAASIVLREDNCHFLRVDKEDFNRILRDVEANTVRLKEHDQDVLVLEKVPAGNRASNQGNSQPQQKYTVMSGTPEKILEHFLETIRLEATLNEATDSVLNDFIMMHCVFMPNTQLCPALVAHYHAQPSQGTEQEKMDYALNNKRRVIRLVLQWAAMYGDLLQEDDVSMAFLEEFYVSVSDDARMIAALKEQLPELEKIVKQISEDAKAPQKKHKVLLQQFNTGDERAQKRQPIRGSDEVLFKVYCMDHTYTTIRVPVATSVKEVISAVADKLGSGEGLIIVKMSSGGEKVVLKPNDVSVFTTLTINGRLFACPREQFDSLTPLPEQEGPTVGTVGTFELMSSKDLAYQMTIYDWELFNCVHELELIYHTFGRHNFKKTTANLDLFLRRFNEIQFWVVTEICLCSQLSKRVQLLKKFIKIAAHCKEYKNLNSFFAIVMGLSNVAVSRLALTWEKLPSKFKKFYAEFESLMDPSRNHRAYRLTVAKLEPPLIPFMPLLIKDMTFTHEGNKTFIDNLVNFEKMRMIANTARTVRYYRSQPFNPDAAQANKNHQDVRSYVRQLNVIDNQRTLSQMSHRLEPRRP

[6] = biological target: Rap guanine nucleotide exchange factor 4 (Homo sapiens) (UniProt Q8WZA2); experiment: Confirmatory qHTS for antagonist of cAMP-regulated guanine nucleotide exchange factor 4 (EPAC2) (AID 1645885); further: nearly all actives have a fitted effect of over 25% in size; further: potency means the concentration at half of the fitted maximal effect
[7] = Confirmation and Secondary Assay for Modulators of Hemoglobin Beta Chain Splicing at IVS2 654 locus (AID 910);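 further: HeLa cells stably carrying EGFP split by mutant beta-globin IVS2-654 intron; per-well total GFP intensity by laser scanning cytometry after 2-day treatment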
Outline: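 Readout: per-well total peak green fluorescence (488 nm ex, 500–520 nm em) from objects 5–250 µm, reflecting correct splicing of an EGFP-654 reporter. Compounds were applied for 2 days at 37 °C to overnight-plated HeLa EGFP-654 cells; controls were DMSO and 500 nM IVS2-654 PNA.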

[8] = Confirmation and Secondary Assay for Modulators of Hemoglobin Beta Chain Splicing at IVS2 705 locus (AID 930);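 further: HeLa cells stably expressing the EGFP-705 splicing reporter; GFP fluorescence per well restored by corrected splicing of the IVS2-705 intron in EGFP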
Outline: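 First, HeLa EGFP-705 cells are seeded at 500/well in Optimem with 2% FCS and left overnight. Next, compound or DMSO is added for 2 days. Finally wells are laser-scanned and total peak GFP intensity scored.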

[9] = biological target: Ubiquitin carboxyl-terminal hydrolase 1 (Homo sapiens) (UniProt O94782); experiment: Inhibitors of USP1/UAF1: Pilot qHTS (AID 504865); further: nearly all actives have a fitted effect of over 35% in size; further: potency means the concentration at half of the fitted maximal effect;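 on activity change, negative = inhibition: rhodamine fluorescence freed from ubiquitin-rhodamine substrate followed over time; top concentration of the series differs between compounds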
Chain of Ubiquitin carboxyl-terminal hydrolase 1 (Homo sapiens) (O94782 whole entry, looked up): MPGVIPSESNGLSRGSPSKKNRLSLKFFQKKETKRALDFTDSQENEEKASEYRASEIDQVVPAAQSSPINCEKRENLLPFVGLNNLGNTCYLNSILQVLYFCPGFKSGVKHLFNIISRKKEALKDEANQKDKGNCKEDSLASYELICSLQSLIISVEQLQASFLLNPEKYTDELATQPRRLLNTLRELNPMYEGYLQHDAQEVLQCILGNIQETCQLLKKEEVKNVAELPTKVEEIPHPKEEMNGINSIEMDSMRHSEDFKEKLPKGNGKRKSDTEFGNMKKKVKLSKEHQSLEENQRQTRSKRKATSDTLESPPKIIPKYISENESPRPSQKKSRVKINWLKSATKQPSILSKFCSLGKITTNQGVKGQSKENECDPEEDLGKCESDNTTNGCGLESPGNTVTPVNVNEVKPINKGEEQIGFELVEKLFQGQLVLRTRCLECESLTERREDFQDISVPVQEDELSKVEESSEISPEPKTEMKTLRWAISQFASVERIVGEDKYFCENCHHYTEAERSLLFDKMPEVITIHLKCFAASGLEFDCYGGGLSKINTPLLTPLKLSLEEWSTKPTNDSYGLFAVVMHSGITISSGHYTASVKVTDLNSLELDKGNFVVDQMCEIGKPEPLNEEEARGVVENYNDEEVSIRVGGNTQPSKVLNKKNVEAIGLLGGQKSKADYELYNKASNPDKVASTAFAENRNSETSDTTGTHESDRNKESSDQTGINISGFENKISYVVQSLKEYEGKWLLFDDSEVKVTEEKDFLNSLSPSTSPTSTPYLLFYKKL
Outline: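 In 50mM HEPES pH 7.8 containing 0.5mM EDTA, 1mM TCEP, 0.1 mg/ml BSA and 0.01% Tween-20, 1nM USP1/UAF1 is exposed to compound for 15 min, then Ub-Rho (150nM final) is added and fluorescence is read over time.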

[10] = biological target: Cytochrome P450 3A4 (Homo sapiens) (UniProt P08684); experiment: qHTS Assay for Inhibitors and Substrates of Cytochrome P450 3A4 (AID 884); further: nearly all actives have a fitted effect of over 50% in size
Outline: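 Luminescent readout of luciferin produced by CYP3A4 (20 nM) dealkylation of Luciferin-PPXE, 25 uM (its KM). NADPH-driven reaction ran 60 min at RT after 10 min compound preincubation; data scaled to 57 uM ketoconazole as 100% inhibition.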

[11] = biological target: Rap guanine nucleotide exchange factor 3 (Homo sapiens) (UniProt O95398); experiment: Confirmatory qHTS for antagonist of cAMP-regulated guanine nucleotide exchange factor 3 (EPAC1) (AID 1645880); further: nearly all actives have a fitted effect of over 55% in size
Outline: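 Released BODIPY-GDP fluoresces less than Rap1-bound BODIPY-GDP; the signal is followed at 480/540 nm at 5-min intervals over 30 min, after 5 min at room temperature. Reactions contain 100 nM EPAC1, 250 nM RAP1B-BODIPY-GDP and 50 uM GDP; results are normalized to ATA and DMSO.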

[12] = biological target: Lysosomal acid glucosylceramidase (Homo sapiens) (UniProt P04062); experiment: Glucocerebrosidase-p2 (AID 348; in the data active means potency below about 10 µM; further: potency means the concentration at half of the fitted maximal effect); conditions: purified GBA, blue fluorogenic substrate, 40 min
Chain of Lysosomal acid glucosylceramidase (Homo sapiens) (P04062 whole entry, looked up): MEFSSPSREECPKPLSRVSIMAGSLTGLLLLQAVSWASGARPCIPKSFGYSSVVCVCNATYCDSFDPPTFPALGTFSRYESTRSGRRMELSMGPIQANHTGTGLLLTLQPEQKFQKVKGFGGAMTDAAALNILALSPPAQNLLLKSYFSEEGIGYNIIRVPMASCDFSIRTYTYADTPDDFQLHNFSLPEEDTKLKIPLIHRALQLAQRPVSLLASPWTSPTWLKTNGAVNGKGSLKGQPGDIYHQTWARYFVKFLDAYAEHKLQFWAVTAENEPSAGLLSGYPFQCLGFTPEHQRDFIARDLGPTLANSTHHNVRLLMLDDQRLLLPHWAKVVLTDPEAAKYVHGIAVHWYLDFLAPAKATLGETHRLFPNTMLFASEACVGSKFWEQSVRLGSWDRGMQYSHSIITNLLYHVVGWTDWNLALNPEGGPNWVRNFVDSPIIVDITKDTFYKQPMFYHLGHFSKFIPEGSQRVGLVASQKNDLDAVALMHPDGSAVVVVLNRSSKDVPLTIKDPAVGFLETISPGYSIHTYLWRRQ
Outline: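 Normal human glucocerebrosidase (0.2 nM) with blue fluorogenic substrate (80 uM final) in citrate/phosphate pH 5.9 with 10mM sodium taurocholate, 0.01% tween-20; 40 min RT, NaOH/glycine stop; fluorescence Ex 365/Em 440; AC50 from a titration from 0.6 nM upwards.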

[13] = AP1 Signaling Pathway (AID 357; active means well fitted curve in either direction with a large enough effect, not every such curve was filed as active;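 further: ME-180 reporter cells stimulated with EGF at its EC50 level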); conditions: ME-180 AP-1-bla reporter, EGF-induced, beta-lactamase ratio, 5 h; at 7.69 µM (top of the series) unless noted
Outline: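 First, ME-180 AP-1-bla cells were cultured overnight at 37 °C in low-serum Opti-MEM. Next, titrated compounds with EC50 EGF were incubated 5 hours. Finally, CCF4 was added for 2.5 hours and the 460/530 nm ratio recorded.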

[14] = biological target: Cytochrome P450 1A2 (Homo sapiens) (UniProt P05177); experiment: p450-cyp1a2 (AID 410; calls by dose curve; further: potency means the concentration at half of the fitted maximal effect)
Outline: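 Read-out is luminescence from luciferin produced by CYP1A2 demethylation of Luciferin-ME (100uM, at Km). Detection reagent stopped the 60 min NADPH-dependent reaction; signals were normalized to 57 uM furafylline.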

[15] = Stat Signaling Pathway (AID 446; active means well fitted curve in either direction with a large enough effect, not every such curve was filed as active;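 further: ME-180 cervical cancer cells given 40 pM IL-6 alongside compound; SIE-controlled beta-lactamase reporter measured as 460/530 nm FRET emission ratio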); conditions: ME-180 (cervical carcinoma) SIE beta-lactamase reporter, IL-6 stimulated, 5 h; at 7.69 µM (top of the series) unless noted
Outline: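 Normalization used AC90 stimulation (300 pM IL-6) and AC90 inhibition (125 nM pan-JAK inhibitor at 40 pM IL-6). The underlying signal is SIE-driven beta-lactamase in ME-180 cells after 5 h IL-6 exposure with compound.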

[16] = biological target: Glucocorticoid receptor (Homo sapiens) (UniProt P04150); experiment: GR-GFP Redistribution (AID 450;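 active means compounds whose dose series gives a full or clear partial fitted curve of increased nuclear translocation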; further: potency means the concentration at half of the fitted maximal effect); conditions: U2OS GR-GFP nuclear translocation, laser cytometry, 2 h
Chain of Glucocorticoid receptor (Homo sapiens) (P04150 whole entry, looked up, the tested form may be a part): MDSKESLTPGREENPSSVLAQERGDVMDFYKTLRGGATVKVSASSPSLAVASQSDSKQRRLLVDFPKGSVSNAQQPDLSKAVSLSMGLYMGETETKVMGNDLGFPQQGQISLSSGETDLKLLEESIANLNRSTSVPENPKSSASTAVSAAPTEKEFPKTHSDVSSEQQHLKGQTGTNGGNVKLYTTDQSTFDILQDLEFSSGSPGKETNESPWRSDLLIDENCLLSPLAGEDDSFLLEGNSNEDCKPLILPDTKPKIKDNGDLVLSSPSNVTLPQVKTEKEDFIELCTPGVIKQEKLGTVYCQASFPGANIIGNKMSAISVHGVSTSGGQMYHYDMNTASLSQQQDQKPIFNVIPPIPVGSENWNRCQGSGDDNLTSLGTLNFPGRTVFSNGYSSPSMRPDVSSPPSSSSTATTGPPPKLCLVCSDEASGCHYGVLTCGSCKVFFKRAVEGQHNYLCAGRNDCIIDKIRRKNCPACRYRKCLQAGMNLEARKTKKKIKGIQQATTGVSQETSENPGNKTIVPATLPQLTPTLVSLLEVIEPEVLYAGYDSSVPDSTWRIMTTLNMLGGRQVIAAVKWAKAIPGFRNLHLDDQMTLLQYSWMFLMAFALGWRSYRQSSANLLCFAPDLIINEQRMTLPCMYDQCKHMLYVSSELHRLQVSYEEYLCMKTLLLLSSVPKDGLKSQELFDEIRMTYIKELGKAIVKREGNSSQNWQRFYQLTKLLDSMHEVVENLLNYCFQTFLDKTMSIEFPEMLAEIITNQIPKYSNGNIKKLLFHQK

[17] = biological target: Glucocorticoid receptor (Homo sapiens) (UniProt P04150); experiment: GR-EFC Redistribution (AID 451; calls by dose curve; further: potency means the concentration at half of the fitted maximal effect); conditions: CHO-K1 GR-EFC translocation, beta-gal luminescence, 2 h
Outline: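 Translocation of GR-ED fusion to nuclear EA restores b-gal, read by luminescence after 1 h room-temperature detection. Engineered CHO-K1 biosensor cells, 1,000/well, exposed 2 h at 37 C to titrations up to 46 uM final.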

[18] = measured here: cell count channel max response
[19] = measured here: lipid channel max response

For CC1(C)[C@@H](O)CC[C@]2(C)C3C(=O)C=C4C5C[C@@](C)(C(=O)O)CC[C@]5(C)CC[C@@]4(C)[C@]3(C)CC[C@@H]12 (stereo partly drawn), the Potency [1] was “inactive”, the activity change, negative = inhibition [2] was 2.84% (inactive) and the max response [2, 18] was 8.09%. For the same compound, the max response [2, 19] was 11.1%, the outcome [3] was “inactive” and the Potency [4] was “inactive”. For the same compound, the Potency [5] was “inactive” and the Potency [6] was 5.55 µM (active).

In the case of COc1cc(C/C=C/c2ccccc2)c(OC)cc1O, the Potency [1] is reported as “inactive”, the Potency [7] is reported as “inactive” and the outcome [8] is reported as “inactive”. The activity change, negative = inhibition [2] was 1.85% (inactive), the max response [2, 18] was 4.35% and the max response [2, 19] was 7.15%. For the same compound, the Potency [9] was “inactive”, the Potency [4] was “inactive” and the Potency [5] was “inactive”. For the same compound, the Potency [6] was “inactive”.

With CC1=CC2C(CC1=O)C(C)=CCC2C(C)C (stereo not drawn) the Potency [10] was “inactive”, the outcome [8] was “inactive” and the activity change, negative = inhibition [2] was 1.38% (inactive). The max response [2, 18] was 3.62%, the max response [2, 19] was 5.28% and the Potency [9] was “inactive”. For the same compound, the Potency [11] was “inactive”, the Potency [4] was “inactive” and the Potency [5] was “inactive”. For the same compound, the Potency [6] was 39.3 µM (active).

With CC(=O)OC1CC2C(C)(C)CCC(=O)[C@@]2(C)C2CC[C@@]3(C)C(c4ccoc4)OC(=O)C4OC43[C@]12C (stereo partly drawn) the Potency [10] was “inactive”, the Potency [7] was “inactive” and the outcome [8] was “inactive”. For the same compound, the activity change, negative = inhibition [2] was 2.56% (inactive), the max response [2, 18] was 0.203% and the max response [2, 19] was 3.26%. For the same compound, the Potency [9] was “inactive”, the Potency [11] was “inactive” and the Potency [4] was “inactive”. For the same compound, the Potency [5] was “inactive” and the Potency [6] was “inactive”.

For CN(Cc1ccco1)c1nc(-c2cccc(C#N)c2)nc2ccccc12, the Potency [12] was > 11.4 µM (inactive), the activity change, negative = inhibition [13] was 6.74% (inactive) and the Potency [14] was 0.1 µM (active). The activity, negative = inhibition [15] was 12.3% (inactive), the Potency [16] was > 46 µM (inactive) and the Potency [17] was > 46 µM (inactive). For the same compound, the Potency [1] was “inactive”, the outcome [8] was “inactive” and the activity change, negative = inhibition [2] was 10.1% (inactive). The max response [2, 18] was 1.16%, the max response [2, 19] was 12.8% and the Potency [4] was “inactive”. For the same compound, the Potency [5] was “inactive” and the Potency [6] was “inactive”.

In the case of O=C(O)c1cc(O)c2c(c1)C(=O)c1cc(O)cc(O)c1C2=O, the Potency [1] is reported as “inactive”, the Potency [7] is reported as “inactive” and the outcome [8] is reported as “inactive”. The activity change, negative = inhibition [2] was 8.22% (inactive), the max response [2, 18] was 22.4% and the max response [2, 19] was 36.4%. The Potency [9] was 56.2 µM (active), the Potency [4] was “inactive” and the Potency [5] was “inactive”. For the same compound, the Potency [6] was “inactive”.

With COc1ccc(C(=O)O)c(O)c1OC the Potency [10] was “inactive”, the outcome [8] was “inactive” and the activity change, negative = inhibition [2] was 7.29% (inactive). The max response [2, 18] was 8.57%, the max response [2, 19] was 18.5% and the Potency [9] was “inactive”. The Potency [11] was “inactive”, the Potency [4] was “inactive” and the Potency [5] was “inactive”. For the same compound, the Potency [6] was “inactive”.
